Only some compounds are listed: those with a hit (about 2.9% of all), similar ones and a draw of the others.
Wnt bcat act = Wnt/beta-catenin pathway activation | activation, % at 9.35 µM | 300,000 compounds, 1.2% hits | Wnt/beta-catenin reporter cell assay, activator, plate reader; in the data active means activation above about 30%, passing the limit was not always enough; inconclusive means no clear call, values can overlap the other calls;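 further: 0% = neutral control wells and 100% = positive control wells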
esBAF inh = SWI/SNF esBAF complex inhibition; AID 602393; reporter increase, % at 12.5 µM; mouse ES cells, Bmi1-luciferase knock-in reporter, 24 h; 100% = twice the neutral-well signal; 350,000 compounds, 2% hits; in the data active means activation above about 40%; inconclusive means no clear call, values can overlap the other calls;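 further: 0% = median of the plate's neutral control wells and 100% = double that signal; a rise in the Bmi1 reporter signal indicates esBAF inhibition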
Vif imaging = blocks HIV Vif function; HEK293T cells, Vif self-association by quenched fluorescence, imaging, 24 h; AID 602346; 340,000 compounds, 0.35% hits; inhibition, % at 7.49 µM; in the data active means inhibition above about 50%, passing the limit was not always enough; inconclusive means no clear call, values can overlap the other calls; inactive means below about 31%
Glyco luc inh = blocks N-linked glycosylation in D54 reporter cells; D54 ERlucT glycosylation luciferase reporter, 24 h; percent of 100 nM tunicamycin response; reporter increase, % at 12.5 µM; AID 588692; 360,000 compounds, 0.23% hits;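 active means mean luciferase reporter signal, scaled so untreated is 0 and the glycosylation-blocking control 100, at or above a set limit in every replicate; inconclusive means mean reaches the limit but not every replicate does; inactive means mean below the limit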;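 further: luciferase carries N-glycosylation sites so blocking glycosylation raises the light; 0% = median of neutral control wells and 100% = median of 100 nM tunicamycin wells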
PvdQ acylase = P. aeruginosa PvdQ acylase inhibition | purified PvdQ acylase, fluorescence plate reader | 340,000 compounds, 0.063% hits | inhibition, % at 10 µM; in the data active means inhibition above about 30%, passing the limit was not always enough; inconclusive means no clear call, values can overlap the other calls;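 further: 0% = vehicle neutral wells and 100% = reference inhibitor wells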
MITF act = MITF TRPM1 promoter activation in melanoma cells; 300,000 compounds, 0.75% hits; AID 588334; SK-MEL-5 TRPM1-promoter luciferase, 24 h; % of positive control, neutral wells = 0; activation, % at 12.5 µM;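 active means mean activation of at least 80% with every replicate also reaching 80%; inconclusive means mean reaches 80% but some replicate falls short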;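 further: 0% = neutral control wells and 100% = parthenolide positive control wells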
Active calls of the source: *; ? = inconclusive; / = no result shown.

SMILES	Wnt bcat act	esBAF inh	Vif imaging	Glyco luc inh	PvdQ acylase	MITF act
Cc1ccc(C(=O)c2coc3ccc(O)c(Cl)c23)cc1	67*	68*	-8	-3	7	/
CN1C(=O)CSc2ccc(NC(=O)Nc3ccccn3)cc21	1	/	-5	31*	-1	143*
COc1ccc(CCNc2nnc(Sc3nnnn3-c3ccccc3)s2)cc1OC	-25	-10	139*	0	2	/
CN(C)CCCNC(=O)C[C@@H]1CC[C@H](NC(=O)Cc2cccnc2)[C@H](CO)O1	/	-7	/	/	/	/
CCOc1ccc(-c2nnc(SCC(=O)N3CCOCC3)o2)cc1	-2	22	1	1	-8	/
CNC(=O)C[C@H]1CC[C@H]2[C@@H](COC[C@H](O)CN2C(=O)Nc2cccc(OC)c2)O1	/	-2	/	/	/	/
CC(C)(C)N1C(=O)c2ccc(C(=O)Nc3ccc(O)cc3)cc2C1=O	48*	?	9	4	-18	/
CCC(=O)N(C)C[C@@H]1Oc2cc(-c3ccccc3OC)ccc2S(=O)(=O)N([C@@H](C)CO)C[C@@H]1C	/	-4	/	/	/	/
CCn1c(SCC(=O)c2ccc(O)c(O)c2)nnc1-c1ccccc1OC	/	23	/	-3	-17	-4
COc1cc(C#Cc2c(-c3cncn3C)n(C)c3ccc(-c4ccc(CN5CCOCC5)cc4)cc23)cc(OC)c1	5	22	8	-4	-16	28
CCOC(=O)N1CCN(C(=O)c2cccc(N3C(=O)NC4CC3(C)Oc3ccc(Cl)cc34)c2)CC1 (stereo not drawn)	1	2	0	29*	6	-19
NC1=NC(=O)/C(=C/c2ccc(OCC(=O)O)cc2)S1	1	-6	-11	-2	-4	-1
CC(C)(C)C(=O)Nc1sc(-c2ccccc2)cc1C(=O)O	26	/	-2	-7	1	25
COc1ccc(Nc2nc(N)nc(CSc3nccn3C)n2)cc1	56*	/	2	-7	-15	6
CS(=O)(=O)c1ccc2nc(NC(=O)CS(=O)(=O)Cc3ccccc3)sc2c1	0	/	-2	1	-3	8
COc1cc(/C=C/c2ccc3cccc(O)c3n2)cc(Br)c1OC	?	66*	-11	-2	-1	-1
c1ccc2nc(-c3nc4ccccc4[nH]3)ccc2c1	/	-56	-11	-10	1	-18
Cc1ccc2cc(/C=C/C(=O)c3ccco3)c(Cl)nc2c1	60*	/	0	21	/	/
CCCNC(=O)N1[C@H](CNC(=O)CC)[C@@H](c2ccc(C3=CCCC3)cc2)[C@@H]1CO	/	-1	/	/	/	/
c1ccc(-c2nc(-c3nccc4ccccc34)oc2-c2ccccc2)cc1	27	/	?	-7	-1	109*
O=C(OCC(=O)N1CCCCCC1)c1cccs1	/	45*	16	-4	-3	37
CCc1ccc(NC(=S)/N=C(\N)Nc2nc(C)c3cc(CC)ccc3n2)cc1	-6	/	-4	-1	15	-13
COc1ccc(NC(=O)C2(C)Cc3c(-c4cccc(NC(C)=O)c4)ccnc3O2)cn1 (stereo not drawn)	-11	-9	58*	25	/	/
O=C(O)c1cc(N/N=C/C=C/c2ccccc2)ccc1Cl	14	90*	1	-6	-11	?
COc1ccccc1-c1cc2nc(NCCOc3ccccc3)ccn2n1	0	4	-2	1	/	/
SMILES	Wnt bcat act	esBAF inh	Vif imaging	Glyco luc inh	PvdQ acylase	MITF act
Cn1cnc(Sc2ncnc3nc[nH]c23)c1[N+](=O)[O-]	6	3	0	136*	-18	-32
Cc1ccc(S(=O)(=O)N[C@@H]2C=C[C@H](CC(=O)O)O[C@H]2CO)cc1	/	2	/	/	/	/
CCCCn1cnc2c(oc3ccccc32)c1=O	9	?	10	2	-12	99*
Cc1ccc(-c2nc(C#N)c(NCc3ccco3)o2)cc1	/	73*	7	0	-15	/
COc1ccc(/C=C/C(=O)c2ccc(Cl)s2)cc1O	/	56*	8	28*	-12	/
Cc1ccc(C(=O)/C=C/c2cn(CN3CCN(C)CC3)c3ccccc23)cc1	/	55*	-4	3	-6	80
Nc1n[nH]c(N)c1N=Nc1cccc(C(F)(F)F)c1	2	51*	-7	6	-13	33
CCCCOC(=O)c1ccc(Nc2ncnc3nc[nH]c23)cc1	13	48*	8	0	-26	78

Screening data as filed in PubChem.
